In PubChem BioAssay (NCI):
Compounds without any hit were thinned out: in the full panel of roughly 83,000, 20% have a hit.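 Assay: single dose, 48 h. Readout: percent growth (0 = no net growth; negative = cell death). Active: <10.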 The source made the active and inactive calls.

Key:
Experiment in all cases: NCI-60 one-dose screen, 48 h (100 = growth as untreated, 0 = no growth, -100 = all killed)
Settings in all cases: 10 µM unless noted
SR leukemia = test system: SR leukemia
RPMI-8226 leukemia = test system: RPMI-8226 leukemia
OVCAR-8 ovarian = test system: OVCAR-8 ovarian
OVCAR-5 ovarian = test system: OVCAR-5 ovarian
OVCAR-4 ovarian = test system: OVCAR-4 ovarian
SK-OV-3 ovarian = test system: SK-OV-3 ovarian
IGROV1 ovarian = test system: IGROV1 ovarian
OVCAR-3 ovarian = test system: OVCAR-3 ovarian
HS 578T breast = test system: HS 578T breast
NCI/ADR-RES ovarian = test system: NCI/ADR-RES ovarian
BT-549 breast = test system: BT-549 breast
MDA-MB-435 melanoma = test system: MDA-MB-435 melanoma
SW-620 colon = test system: SW-620 colon
MCF7 breast = test system: MCF7 breast
HCT-116 colon = test system: HCT-116 colon
HCC-2998 colon = test system: HCC-2998 colon
KM12 colon = test system: KM12 colon
MDA-MB-468 breast = test system: MDA-MB-468 breast
T-47D breast = test system: T-47D breast

Measured: growth

Cc1cccc(NCC(=O)N2CCN(c3ncnc4c3cnn4-c3ccccc3)CC2)c1
inactive: SR leukemia 22.7% | RPMI-8226 leukemia 75.7% | OVCAR-8 ovarian 65.2% | OVCAR-5 ovarian 83.8% | OVCAR-4 ovarian 51.6% | SK-OV-3 ovarian 67.1% | IGROV1 ovarian 59.4% | OVCAR-3 ovarian 94% | HS 578T breast 60.4% | NCI/ADR-RES ovarian 60.6% | BT-549 breast 76.9% | MDA-MB-435 melanoma 59% | SW-620 colon 81.5% | MCF7 breast 45.6% | HCT-116 colon 58.7% | HCC-2998 colon 86.4% | KM12 colon 40.6% | MDA-MB-468 breast 35.8%

Cc1ccc(Cl)cc1NC(=O)N/C(N)=N/c1nc2ccccc2s1
inactive: HS 578T breast 19% | T-47D breast 32.4%
active: SR leukemia 5.59% | RPMI-8226 leukemia -7.24% | OVCAR-8 ovarian -51.4% | OVCAR-5 ovarian -28.7% | OVCAR-4 ovarian -34.8% | SK-OV-3 ovarian -25.6% | IGROV1 ovarian -4.38% | NCI/ADR-RES ovarian -34.8% | BT-549 breast -7.19% | MDA-MB-435 melanoma -63.9% | SW-620 colon 1.84% | MCF7 breast 4.25% | HCT-116 colon -51.9% | HCC-2998 colon -14.8%

Cc1cc(=O)oc2cc(OCC(O)CNN3C(=O)c4cccc5c(N6CCN(C)CC6)ccc(c45)C3=O)ccc12 (stereo unspecified)
inactive: SR leukemia 81.1% | RPMI-8226 leukemia 97.4% | OVCAR-8 ovarian 91.4% | OVCAR-5 ovarian 112% | OVCAR-4 ovarian 99.1% | SK-OV-3 ovarian 116% | IGROV1 ovarian 109% | OVCAR-3 ovarian 103% | HS 578T breast 87.4% | NCI/ADR-RES ovarian 89.4% | BT-549 breast 113% | MDA-MB-435 melanoma 56.9% | SW-620 colon 84.3% | MCF7 breast 88.6% | HCT-116 colon 93.5% | HCC-2998 colon 101% | KM12 colon 90.8% | MDA-MB-468 breast 108%

CC(C)(C)OC(=O)N1C/C(=C\c2ccc(F)cc2)C(=O)/C(=C/c2ccc(F)cc2)C1
active: SR leukemia -11.1% | RPMI-8226 leukemia -15.4% | OVCAR-8 ovarian -68.3% | OVCAR-5 ovarian -81.9% | OVCAR-4 ovarian -9.66% | SK-OV-3 ovarian 0.0941% | IGROV1 ovarian -56.8% | OVCAR-3 ovarian -90% | HS 578T breast -6.73% | NCI/ADR-RES ovarian -56.8% | BT-549 breast -88.1% | MDA-MB-435 melanoma -82.6% | SW-620 colon -67.7% | MCF7 breast -66.5% | HCT-116 colon -81.5% | HCC-2998 colon -98% | KM12 colon -90.7% | MDA-MB-468 breast -82.3%

O=C(NNC(=O)c1ccc(OCc2nc3ccc(Cl)cc3[nH]2)cc1)Nc1ccc(Cl)c(C(F)(F)F)c1
active: HCT-116 colon 4.53%
inactive: SR leukemia 50.3% | RPMI-8226 leukemia 35.9% | OVCAR-8 ovarian 19.1% | OVCAR-5 ovarian 76.4% | OVCAR-4 ovarian 80.1% | SK-OV-3 ovarian 92.4% | IGROV1 ovarian 69.6% | HS 578T breast 57.2% | NCI/ADR-RES ovarian 95.4% | T-47D breast 16.4% | BT-549 breast 64.7% | MDA-MB-435 melanoma 51.4% | SW-620 colon 65% | MCF7 breast 49.5% | HCC-2998 colon 73.9% | KM12 colon 49.1% | MDA-MB-468 breast 22.4%

CCCCCCCCCCCCCCCCCC(=O)Nc1ccc(OC)cc1
inactive: SR leukemia 97.7% | RPMI-8226 leukemia 99.6% | OVCAR-8 ovarian 112% | OVCAR-5 ovarian 114% | OVCAR-4 ovarian 113% | SK-OV-3 ovarian 115% | IGROV1 ovarian 103% | OVCAR-3 ovarian 119% | HS 578T breast 101% | NCI/ADR-RES ovarian 101% | BT-549 breast 108% | MDA-MB-435 melanoma 115% | SW-620 colon 103% | MCF7 breast 93.3% | HCT-116 colon 102% | HCC-2998 colon 122% | KM12 colon 101% | MDA-MB-468 breast 99.8%

COc1cc(C2CC(c3ccc(F)cc3)=Nc3c(N)nc(N)nc3N2)ccc1Oc1nc(Nc2ccc(F)cc2)nc(N(C)C)n1 (stereo unspecified)
inactive: RPMI-8226 leukemia 15.7% | OVCAR-8 ovarian 63% | OVCAR-5 ovarian 100% | OVCAR-4 ovarian 23.5% | SK-OV-3 ovarian 86.8% | IGROV1 ovarian 51.7% | HS 578T breast 56% | NCI/ADR-RES ovarian 48.5% | T-47D breast 65.7% | BT-549 breast 51.3% | MDA-MB-435 melanoma 47% | SW-620 colon 31.8% | HCC-2998 colon 29.1% | KM12 colon 44.9%
active: SR leukemia -21.5% | MCF7 breast 7.4% | HCT-116 colon 6.9% | MDA-MB-468 breast -17.8%

Nc1nnc(CS(=O)(=O)c2ccccc2)s1
inactive: SR leukemia 108% | RPMI-8226 leukemia 103% | OVCAR-8 ovarian 97.4% | OVCAR-5 ovarian 109% | OVCAR-4 ovarian 121% | SK-OV-3 ovarian 104% | IGROV1 ovarian 101% | OVCAR-3 ovarian 104% | HS 578T breast 86% | NCI/ADR-RES ovarian 104% | MDA-MB-435 melanoma 113% | SW-620 colon 108% | MCF7 breast 101% | HCT-116 colon 107% | HCC-2998 colon 103% | KM12 colon 101% | MDA-MB-468 breast 111%

O=C(NN1C(=O)/C(=C/C=C/c2ccc([N+](=O)[O-])o2)SC1=S)c1ccc([N+](=O)[O-])cc1
active: SR leukemia -5.7% | RPMI-8226 leukemia -30.6% | OVCAR-8 ovarian -75.5% | OVCAR-5 ovarian -100% | OVCAR-4 ovarian -99% | SK-OV-3 ovarian -100% | IGROV1 ovarian -96.4% | OVCAR-3 ovarian -97.1% | HS 578T breast -27.3% | NCI/ADR-RES ovarian -44% | BT-549 breast -93.2% | MDA-MB-435 melanoma -86.9% | SW-620 colon -77.7% | MCF7 breast -61.4% | HCT-116 colon -76.3% | HCC-2998 colon -94.8% | KM12 colon -94.9% | MDA-MB-468 breast -79.3%

S=C(NCCc1ccccc1)Nc1ccc(OCc2nc3ccc(Cl)cc3[nH]2)cc1
inactive: OVCAR-8 ovarian 39.7% | OVCAR-5 ovarian 30.5% | OVCAR-4 ovarian 32.1% | SK-OV-3 ovarian 77.2% | IGROV1 ovarian 31.4% | OVCAR-3 ovarian 34.9% | HS 578T breast 38.4% | NCI/ADR-RES ovarian 11.7% | BT-549 breast 45.9% | MDA-MB-435 melanoma 36.6% | SW-620 colon 37% | HCT-116 colon 18.9% | KM12 colon 18.6% | MDA-MB-468 breast 21.7%
active: SR leukemia -7.42% | RPMI-8226 leukemia 7.74% | MCF7 breast 7.94% | HCC-2998 colon 3.57%

CC(C)C[C@H](NC(=O)[C@@H]1CCCCCCCCCCC(=O)N[C@@H](CC(=O)N2CCC[C@@H]2C2CCCC2)C(=O)N1)B(O)O
active: SR leukemia -14.3% | OVCAR-8 ovarian -17.4% | OVCAR-5 ovarian -36.8% | OVCAR-4 ovarian -13% | SK-OV-3 ovarian -7.33% | IGROV1 ovarian -58.2% | HS 578T breast 3.6% | NCI/ADR-RES ovarian 1.84% | T-47D breast -20% | BT-549 breast -79.2% | MDA-MB-435 melanoma -57.3% | SW-620 colon 4.22% | MCF7 breast -28.2% | HCT-116 colon -80% | HCC-2998 colon -100% | KM12 colon -35.7%
inactive: RPMI-8226 leukemia 22%

COC(=O)c1cccc(Oc2ccc(NC(=O)Nc3cc(C(F)(F)F)ccc3F)cc2)c1
inactive: SR leukemia 26.9% | RPMI-8226 leukemia 62.8% | OVCAR-8 ovarian 40.3% | OVCAR-5 ovarian 87.1% | OVCAR-4 ovarian 55.4% | SK-OV-3 ovarian 87.6% | IGROV1 ovarian 56.7% | NCI/ADR-RES ovarian 73.9% | T-47D breast 47% | BT-549 breast 64.7% | MDA-MB-435 melanoma 92.4% | SW-620 colon 89.7% | MCF7 breast 61.8% | HCT-116 colon 60.7% | HCC-2998 colon 96.9% | KM12 colon 75.3% | MDA-MB-468 breast 71.5%
active: HS 578T breast 4.44%

Cc1ccc(C(=O)Nc2cc(-n3ccnc3C)cc(C(F)(F)F)c2)cc1C#Cc1cnc2cccnn12
active: SR leukemia -17.9% | RPMI-8226 leukemia -14.8% | OVCAR-5 ovarian 7.14% | SK-OV-3 ovarian -0.287% | IGROV1 ovarian 4.66% | HS 578T breast -25.9% | NCI/ADR-RES ovarian 4.26% | BT-549 breast -22.7% | MDA-MB-435 melanoma 3.5% | MCF7 breast 0.633% | HCT-116 colon -41.3% | HCC-2998 colon -48.7% | KM12 colon 3.67% | MDA-MB-468 breast -20.6%
inactive: OVCAR-8 ovarian 18.5% | OVCAR-4 ovarian 15.6% | OVCAR-3 ovarian 37.8% | SW-620 colon 12.6%

COc1ccc(-c2cc(C)nc3[nH]c(=O)sc23)cc1
inactive: SR leukemia 75.5% | RPMI-8226 leukemia 69.4% | OVCAR-8 ovarian 63.5% | OVCAR-5 ovarian 80.4% | SK-OV-3 ovarian 55.9% | IGROV1 ovarian 62.5% | HS 578T breast 48.2% | NCI/ADR-RES ovarian 62.4% | BT-549 breast 58.9% | MDA-MB-435 melanoma 78.7% | SW-620 colon 98.1% | MCF7 breast 83.8% | HCT-116 colon 52.1% | HCC-2998 colon 84.2% | KM12 colon 81.3%
active: OVCAR-4 ovarian 2.45% | T-47D breast -15.1%

Fc1ccc(Nc2nnc(-c3c[nH]c4ccccc34)o2)cc1
inactive: SR leukemia 70.4% | RPMI-8226 leukemia 24.7% | OVCAR-8 ovarian 85.5% | OVCAR-5 ovarian 105% | OVCAR-4 ovarian 81.1% | SK-OV-3 ovarian 83.6% | IGROV1 ovarian 50.8% | OVCAR-3 ovarian 107% | HS 578T breast 82% | NCI/ADR-RES ovarian 74.6% | BT-549 breast 67.3% | MDA-MB-435 melanoma 89.8% | SW-620 colon 100% | MCF7 breast 49.9% | HCT-116 colon 90.3% | HCC-2998 colon 98.5% | KM12 colon 64.4% | MDA-MB-468 breast 32.6%

COc1ccc(Nc2ncnc3sc4c(c23)CCN(Cc2ccccc2)C4)cc1
inactive: SR leukemia 82.9% | RPMI-8226 leukemia 62.1% | OVCAR-8 ovarian 82.8% | OVCAR-5 ovarian 106% | OVCAR-4 ovarian 68.4% | SK-OV-3 ovarian 102% | IGROV1 ovarian 80.8% | OVCAR-3 ovarian 93.7% | HS 578T breast 74.8% | NCI/ADR-RES ovarian 76.7% | BT-549 breast 38.8% | MDA-MB-435 melanoma 82.1% | SW-620 colon 99.8% | MCF7 breast 53.4% | HCT-116 colon 86.4% | HCC-2998 colon 105% | KM12 colon 82.1% | MDA-MB-468 breast 56.6%

O=C(N/N=C/c1ccsc1)c1[nH]c2ccc(Br)cc2c1-c1ccccc1
active: SR leukemia 2.42% | RPMI-8226 leukemia 1.5% | OVCAR-8 ovarian -49.4% | OVCAR-5 ovarian -57.4% | OVCAR-4 ovarian -30.8% | SK-OV-3 ovarian -36.9% | IGROV1 ovarian -57% | OVCAR-3 ovarian -72.9% | HS 578T breast -13.3% | NCI/ADR-RES ovarian -42% | BT-549 breast -86% | MDA-MB-435 melanoma -85.3% | SW-620 colon -68% | MCF7 breast -50.9% | HCT-116 colon -71% | HCC-2998 colon -59.4% | KM12 colon -49.3% | MDA-MB-468 breast -25.6%
